From PubChem BioAssay (Tox21) come the findings set out here.

Assay [1] is described as follows: qHTS assay to identify small molecule antagonists of the glucocorticoid receptor (GR) signaling pathway - cell viability counter screen (AID 720693). Note: nearly all actives have a fitted effect of over 55% in size.
Assay [2] can be described thus: qHTS assay for identifying genotoxic compounds that show differential cytotoxicity against isogenic chicken DT40 cell lines with known DNA damage response pathways - Rev3 mutant cell line (AID 743014). Note: nearly all actives have a fitted effect of over 55% in size. Note: potency is the fitted concentration of half-maximal effect.
Assay [3] in a line: qHTS assay to identify small molecule antagonists of the androgen receptor (AR) signaling pathway - cell viability counter screen (AID 743033; note: nearly all actives have a fitted effect of over 45% in size).
Assay [4] in a line: qHTS assay to identify small molecule antagonists of the thyroid receptor (TR) signaling pathway - cell viability counter screen (AID 743064). Note: nearly all actives have a fitted effect of over 50% in size. In a few lines: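 GH3.TRE-Luc rat pituitary cells dosed after 4 hr plating, co-stimulated with T3 at 1 nM final, incubated 23.5 h at 37 C. Viability measured in the same wells by CellTiter-Fluor fluorescence after 30 min further at 37 C.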

The test system of assay [5] is thyroid hormone receptor (rat, GH3 cells). As to the kind of experiment: qHTS assay to identify small molecule agonists of the thyroid receptor (TR) signaling pathway (AID 743066; calls by dose curve).
A short description of assay [6]: qHTS assay to identify small molecule antagonists of the estrogen receptor alpha (ER-alpha) signaling pathway - cell viability counter screen (AID 743074; calls by dose curve; note: nearly all actives have a fitted effect of over 45% in size).
Assay [7] is described as follows: qHTS assay to identify small molecule antagonists of the estrogen receptor alpha (ER-alpha) signaling pathway using the BG1 cell line - cell viability counter screen (AID 743081). For activity change, negative = cytotoxicity: series mostly up to about 70 µM.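 Note: compound given together with 17beta-estradiol as the ER stimulus; nearly all actives have a fitted effect of over 45% in size.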 Note: potency is the fitted concentration of half-maximal effect.
A further assay deals with Aromatase (Homo sapiens) (UniProt P11511). The experiment in a line: qHTS assay to identify aromatase inhibitors (AID 743083). Note: series mostly up to about 70 µM; nearly all actives have a fitted effect of over 55% in size.
Assay [8] can be described thus: qHTS assay for identifying genotoxic compounds that show differential cytotoxicity against isogenic chicken DT40 cell lines with known DNA damage response pathways - Rad54/Ku70 mutant cell line (AID 743015). Note: nearly all actives have a fitted effect of over 60% in size. Note: potency is the fitted concentration of half-maximal effect.
Assay [9] is described as follows: qHTS assay to identify small molecule antagonists of the androgen receptor (AR) signaling pathway using the MDA cell line - cell viability counter screen (AID 743041; note: nearly all actives have a fitted effect of over 45% in size). In a few lines:
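Using the breast carcinoma line MDA-kb2 AR-luc, test chemicals were co-incubated with R1881 for 16 h; CellTiter-Fluor reagent, added at 15.5 h, provided a fluorescence measure of live cells.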

The nature of assay [10]: qHTS assay to identify small molecule antagonists of the thyroid receptor (TR) signaling pathway (AID 743065). Note: series mostly up to about 70 µM; nearly all actives have a fitted effect of over 55% in size. The method in brief:
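Antagonism measured as loss of luciferase signal in GH3 cells stably carrying a TRE-luciferase reporter, co-treated with compound and T3 (1 nM final) for 23.5 h at 37 C. Viability was read in the same well by CellTiter-Fluor.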

The target of assay [11] is Estrogen receptor (Homo sapiens) (UniProt P03372). The experiment in a line: qHTS assay to identify small molecule antagonists of the estrogen receptor alpha (ER-alpha) signaling pathway (AID 743069; active = well fitted curve in the direction sought with a large enough effect in the signal ratio in the repeat runs, not every such curve was filed as active; the % refers to the signal ratio). The method in brief:
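Fluorescence intensity from a beta-lactamase FRET substrate served as the read-out. Cells: HEK293 with stably integrated ER-alpha-UAS-bla reporter. Agonist 17beta-estradiol was co-added with compounds; incubation 18 hr at 37C, substrate 2 hr at room temperature.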

Assay [12] shares this target. As to the kind of experiment: qHTS assay to identify small molecule agonists of the estrogen receptor alpha (ER-alpha) signaling pathway (AID 743075; calls by dose curve).
Assay [13] shares this target. The experiment in a line: qHTS assay to identify small molecule agonists of the estrogen receptor alpha (ER-alpha) signaling pathway using the BG1 cell line (AID 743079). Note: nearly all actives have a fitted effect of over 20% in size.
The nature of assay [14]: qHTS assay to identify small molecule antagonists of the estrogen receptor alpha (ER-alpha) signaling pathway using the BG1 cell line (AID 743080; calls by dose curve;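 note: BG1 cells stimulated with 17beta-estradiol alongside compound; series mostly up to about 70 µM; nearly all actives have a fitted effect of over 25% in size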). The method in brief:
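Seeding, 24 h rest, compound transfer from DMSO, 17beta-estradiol addition, 21.5 h incubation, CellTiter-Fluor (30 min, 37 C), then ONE-Glo (30 min, room temperature): this sequence was run on BG1-Luc-4E2 reporter cells.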

Assay [15] has as its target Androgen receptor (Homo sapiens) (UniProt P10275). The experiment in a line: qHTS assay to identify small molecule antagonists of the androgen receptor (AR) signaling pathway (AID 743035; active = well fitted inhibition curve with a large enough effect in the signal ratio in the repeat runs, not every such curve was filed as active; the % refers to the signal ratio). In a few lines:
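Quantitative HTS of the Tox21 10K library used HEK293 AR-UAS-bla cells stimulated with R1881 alongside compound for 16 h at 37C, followed by beta-lactamase FRET detection (LiveBLAzer B/G, 2 h, RT).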

Assay [16] shares this target. As to the kind of experiment: qHTS assay to identify small molecule agonists of the androgen receptor (AR) signaling pathway using the MDA cell line (AID 743040; note: nearly all actives have a fitted effect of over 20% in size; note: potency is the fitted concentration of half-maximal effect). The method in brief: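 Stable MMTV-luciferase reporter in MDA-kb2 cells; note the promoter carries GR as well as AR response elements. 16 h compound treatment, 37C, 0% CO2; ONE-Glo luminescence endpoint.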

For assay [17] the target is unchanged. The experiment in a line: qHTS assay to identify small molecule antagonists of the androgen receptor (AR) signaling pathway using the MDA cell line (AID 743042; note: nearly all actives have a fitted effect of over 55% in size). The method in brief: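 Antagonist mode: compounds plus R1881 agonist added to MDA-kb2 AR-luc cells, incubated 16 h at 37C. Luciferase reporter luminescence quantified, with multiplexed CellTiter-Fluor readout for cell viability.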

Assay [18] shares this target. The experiment in a line: qHTS assay to identify small molecule agonists of the androgen receptor (AR) signaling pathway (AID 743036; active = well fitted activation curve with a large enough effect in the signal ratio in the repeat runs, with a control signal flat, not every such curve was filed as active; the % refers to the signal ratio). In a few lines: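 AR-UAS-bla HEK293 cells, plated 4 h before dosing, were treated with compound for 16 h at 37C. beta-Lactamase reporter read after 2 h with LiveBLAzer B/G FRET substrate at room temperature.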

A number with no mark means an inactive call. Results filed as inconclusive are left out. The source made the active and inactive calls. Unless noted, calls come from the whole dose curve; as a rule, active = well fitted curve in the direction sought with a large enough effect in the repeat runs; inconclusive = weak or mixed curves; inactive = no such curve, though single readings can be large; an effect the other way counts as inactive or inconclusive.
% is set by controls: 0 for no effect and ±100 for the full control effect.

Aromatase (Homo sapiens), sequence (P11511 whole entry, looked up): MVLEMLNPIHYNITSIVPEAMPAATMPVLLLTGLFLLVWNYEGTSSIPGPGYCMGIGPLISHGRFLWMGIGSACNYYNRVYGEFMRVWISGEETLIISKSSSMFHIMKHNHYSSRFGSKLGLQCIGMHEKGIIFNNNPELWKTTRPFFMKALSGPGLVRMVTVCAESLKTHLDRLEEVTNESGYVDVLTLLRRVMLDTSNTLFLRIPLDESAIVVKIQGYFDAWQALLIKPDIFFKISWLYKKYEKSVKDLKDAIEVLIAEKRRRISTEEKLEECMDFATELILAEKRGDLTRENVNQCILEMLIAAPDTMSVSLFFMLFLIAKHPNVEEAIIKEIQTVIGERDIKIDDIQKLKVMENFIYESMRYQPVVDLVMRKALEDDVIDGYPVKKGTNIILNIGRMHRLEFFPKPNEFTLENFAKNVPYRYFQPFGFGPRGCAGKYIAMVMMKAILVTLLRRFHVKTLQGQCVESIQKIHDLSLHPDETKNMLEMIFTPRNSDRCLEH
Estrogen receptor (Homo sapiens), sequence (P03372 whole entry, looked up): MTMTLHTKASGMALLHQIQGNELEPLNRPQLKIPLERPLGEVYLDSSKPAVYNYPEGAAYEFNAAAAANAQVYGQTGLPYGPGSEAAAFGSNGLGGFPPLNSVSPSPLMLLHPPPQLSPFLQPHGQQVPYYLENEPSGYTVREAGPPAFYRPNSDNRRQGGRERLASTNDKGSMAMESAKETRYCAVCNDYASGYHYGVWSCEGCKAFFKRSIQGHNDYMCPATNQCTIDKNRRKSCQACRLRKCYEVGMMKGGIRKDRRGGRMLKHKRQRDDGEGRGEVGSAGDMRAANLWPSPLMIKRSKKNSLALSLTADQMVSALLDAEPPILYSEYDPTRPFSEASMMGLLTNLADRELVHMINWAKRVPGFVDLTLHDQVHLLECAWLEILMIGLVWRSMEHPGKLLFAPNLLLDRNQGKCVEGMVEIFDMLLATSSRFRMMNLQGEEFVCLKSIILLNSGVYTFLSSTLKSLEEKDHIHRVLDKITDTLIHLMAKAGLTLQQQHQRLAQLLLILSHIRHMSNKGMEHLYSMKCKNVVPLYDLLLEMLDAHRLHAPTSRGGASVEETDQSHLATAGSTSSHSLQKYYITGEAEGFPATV
Androgen receptor (Homo sapiens), sequence (P10275 whole entry, looked up): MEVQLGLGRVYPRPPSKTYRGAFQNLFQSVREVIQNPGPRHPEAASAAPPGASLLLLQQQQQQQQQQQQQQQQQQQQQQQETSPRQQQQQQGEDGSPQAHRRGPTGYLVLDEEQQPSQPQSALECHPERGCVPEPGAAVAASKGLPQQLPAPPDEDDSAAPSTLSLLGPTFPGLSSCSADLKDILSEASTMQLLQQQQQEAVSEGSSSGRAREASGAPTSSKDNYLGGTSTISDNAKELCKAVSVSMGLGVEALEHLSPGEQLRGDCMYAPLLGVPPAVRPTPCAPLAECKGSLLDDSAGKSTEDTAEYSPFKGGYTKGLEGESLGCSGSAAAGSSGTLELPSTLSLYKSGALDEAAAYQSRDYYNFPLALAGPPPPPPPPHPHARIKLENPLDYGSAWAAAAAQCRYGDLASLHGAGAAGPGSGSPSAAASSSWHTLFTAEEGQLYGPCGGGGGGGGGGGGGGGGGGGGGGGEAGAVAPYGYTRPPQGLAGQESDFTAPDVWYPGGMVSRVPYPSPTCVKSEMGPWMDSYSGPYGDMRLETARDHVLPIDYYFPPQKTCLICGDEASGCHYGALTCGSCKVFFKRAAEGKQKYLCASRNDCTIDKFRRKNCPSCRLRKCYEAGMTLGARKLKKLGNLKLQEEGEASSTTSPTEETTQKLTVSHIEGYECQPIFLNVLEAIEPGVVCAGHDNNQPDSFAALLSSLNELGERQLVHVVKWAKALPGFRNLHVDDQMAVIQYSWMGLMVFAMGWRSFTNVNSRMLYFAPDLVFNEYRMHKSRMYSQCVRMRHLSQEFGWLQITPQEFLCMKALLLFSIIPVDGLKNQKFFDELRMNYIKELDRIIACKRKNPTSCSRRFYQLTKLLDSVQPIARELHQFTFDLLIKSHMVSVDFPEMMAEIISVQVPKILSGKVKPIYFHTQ

`Oc1ccccc1C=NCc1ccccc1`: the compound was called inactive in [1], in assay [3] and in [5]. The Potency entry (in assay [2]; in [4]; in assay [6]; in assay [7]; with Aromatase (Homo sapiens)) was “inactive” in each case.
On to `NNS(=O)(=O)c1ccc(Oc2ccc(S(=O)(=O)NN)cc2)cc1`, for which the outcome in assay [1], in assay [3], in assay [5], in [12] and in assay [14] was inactive. The Potency in assay [2] was 27.3 µM (active). Further, the Potency entry in [8], in assay [9], in assay [4], in [10], in [11] and in [6] was “inactive” each time. Moreover, the Potency result (in assay [13]; in [7]; with Aromatase (Homo sapiens)) was “inactive” throughout.
As for `CN(C)CCOc1ccccc1Cc1ccccc1`, the outcome in [1], in assay [3] and in assay [5] was inactive. Also, the Potency entry (in [2]; in [6]; in the assay with Aromatase (Homo sapiens)) was “inactive” in each case. For the same compound, in assay [7], the Potency was 2.37 µM (active).
Turning to `CCN(CCCc1ccccc1)CCCc1ccccc1`, the outcome in assay [1], in assay [3], in [5], in assay [12] and in assay [14] was inactive. For the same compound, the Potency was 1.27 µM (active) in assay [2] and 2.27 µM (active) in assay [8]. For the same compound, the Potency entry (in assay [4]; in assay [11]; in assay [6]; in [13]; in assay [7]; with Aromatase (Homo sapiens)) was “inactive” throughout.
As for `C[C@@H]1CN(c2c(F)c(F)c3c(=O)c(C(=O)O)cn(C4CC4)c3c2F)C[C@H](C)N1`, the outcome in [1], in assay [3], in [17], in assay [5], in assay [12] and in assay [14] was inactive. The Potency entry in assay [2], in assay [8], in [15], in assay [9], in [11] and in assay [6] was “inactive” in each case. The Potency entry (in assay [13]; in assay [7]; with Aromatase (Homo sapiens)) was “inactive” each time. Moreover, in assay [16], the Potency was 26.6 µM (active).
For `COc1ccccc1N1CCN(CCCNc2cc(=O)n(C)c(=O)n2C)CC1`, the call in assay [1], in assay [3], in [12] and in [14] was inactive. The Potency result in assay [2], in [8], in [9], in assay [4], in assay [11] and in [6] was “inactive” each time. Besides, the Potency result (in assay [13]; in assay [7]; with Aromatase (Homo sapiens)) was “inactive” in each case.
With `NC(=O)Cc1cccc(C(=O)c2ccccc2)c1N`, the compound was called inactive in assay [1], in assay [3] and in assay [5]. Also, the Potency result in assay [2], in assay [8], in [9], in assay [4], in assay [10] and in assay [6] was “inactive” each time. Besides, the Potency entry (in assay [7]; in the assay with Aromatase (Homo sapiens)) was “inactive” throughout.
On to `CC1(C)S[C@@H]2[C@H](NC(=O)C(C(=O)O)c3ccccc3)C(=O)N2[C@H]1C(=O)O` (stereo partly specified), for which the result in [1], in assay [3] and in [5] was inactive. Also, the Potency result (in assay [8]; in assay [4]; in assay [10]; in assay [6]; in assay [7]; with Aromatase (Homo sapiens)) was “inactive” each time.
As to `NC(Cc1ccc(F)cc1)C(=O)O` (stereo unspecified), the viability change, negative = cytotoxic in assay [1] is -1.1% [at 7.04 µM]; in assay [9] it was -1.4% [at 8.47 µM]. In [8], the Potency is 1.87 µM (active). For the same compound, the activity change, negative = cytotoxicity in assay [3] is -0.148% [at 7.04 µM]; in [7] it was -2.97% [at 8.47 µM]. Besides, the activation in assay [5] was -5.43% [at 8.08 µM]. Also, the activity, negative = cytotoxicity in assay [6] is -20% [at 6.72 µM]. Further, the activity, negative = inhibition with Aromatase (Homo sapiens) is -6.6% [at 8.47 µM].
`CCC(=O)O[C@]1(C(=O)SCF)[C@H](C)C[C@H]2[C@@H]3C[C@H](F)C4=CC(=O)C=C[C@]4(C)[C@@]3(F)[C@@H](O)C[C@@]21C`: the compound was called inactive in [1], in assay [3], in assay [5] and in assay [12]. Moreover, the Potency result in assay [2], in assay [9], in assay [10], in assay [6], in [13] and in [7] was “inactive” in each case. Besides, the Potency result with Aromatase (Homo sapiens) is “inactive”.
As for `CC(C)(CO)[C@@H](O)C(=O)NCCC(=O)O`, the compound was called inactive in assay [1], in assay [3], in [5], in [12] and in assay [14]. In addition, the Potency result in assay [2], in assay [8], in assay [4], in assay [10], in assay [11] and in assay [6] was “inactive” each time. The Potency result (in assay [13]; in assay [7]; in the assay with Aromatase (Homo sapiens)) was “inactive” each time.
`NCCC(O)(P(=O)(O)O)P(=O)(O)O`: the compound was called inactive in assay [1] and in [3]. In addition, the Potency result (in assay [2]; in assay [8]; in [9]; in [6]; in [7]; with Aromatase (Homo sapiens)) was “inactive” each time.
For `CCN[C@H]1CN(CCCOC)S(=O)(=O)c2sc(S(N)(=O)=O)cc21`, the compound was classed as inactive in assay [1], in assay [3], in assay [5], in assay [12] and in assay [14]. Also, the Potency entry in assay [2], in assay [8], in assay [9], in assay [4], in assay [10] and in assay [11] was “inactive” in each case. Further, the Potency entry (in assay [6]; in assay [13]; in assay [7]; in the assay with Aromatase (Homo sapiens)) was “inactive” each time.
As for `CC1(C)O[C@@H]2C[C@H]3[C@@H]4CCC5=CC(=O)CC[C@]5(C)[C@@]4(F)[C@@H](O)C[C@]3(C)[C@]2(C(=O)CCl)O1`, the result in assay [1], in [3] and in assay [5] was inactive. Moreover, the Potency result in assay [2], in assay [8], in assay [9], in assay [4], in assay [10] and in assay [11] was “inactive” in each case. Also, the Potency entry (in assay [6]; in assay [13]; in [7]; in the assay with Aromatase (Homo sapiens)) was “inactive” in each case.
Turning to `CN(C)Cc1ccccc1`, the compound was classed as inactive in assay [1], in assay [3], in assay [18], in assay [17] and in [5]. Further, the Potency result in [2], in assay [8], in assay [15], in [16], in assay [9] and in assay [4] was “inactive” in each case. Further, the Potency result (in assay [10]; in assay [6]; in assay [7]; with Aromatase (Homo sapiens)) was “inactive” each time.
Turning to `CC(C)Nc1nc(N)nc(Cl)n1`, the result in [1], in assay [3] and in assay [5] was inactive. For the same compound, the Potency result in assay [2], in [8], in assay [9], in [10], in assay [6] and in assay [7] was “inactive” throughout. The Potency result with Aromatase (Homo sapiens) was “inactive”.
For the compound `CC(C)c1ccccc1`, the compound was called inactive in assay [1], in assay [18], in [17], in [5], in assay [12] and in [14]. The Potency entry in [2], in assay [8], in assay [15], in [16], in [10] and in [11] was “inactive” each time. Moreover, the Potency entry in assay [6], in [13] and in assay [7] was “inactive” each time.
Take `ClC(Cl)Cl`: the call in [1], in assay [3] and in [5] was inactive. Besides, the Potency entry in assay [2], in [8], in assay [9], in assay [10], in assay [6] and in assay [7] was “inactive” in each case. Besides, in the assay with Aromatase (Homo sapiens), the Potency result is “inactive”.
For `O=C1N(c2ccccc2)c2ccccc2C1(Cc1ccncc1)Cc1ccncc1`, the result in [1], in assay [3], in [5], in assay [12] and in [14] was inactive. Also, the Potency entry in [8], in [4], in assay [10], in [11], in assay [13] and in assay [7] was “inactive” in each case. In the assay with Aromatase (Homo sapiens), the Potency result is “inactive”.
With `CC1(O)CSC(C)(O)CS1` (stereo unspecified), the result in assay [1], in [3], in [18], in assay [17], in assay [5] and in assay [12] was inactive. Also, in assay [14], the call was inactive. For the same compound, the Potency in [8] was 61.1 µM (active). Besides, the Potency entry in assay [15], in [16], in assay [9], in assay [4], in assay [10] and in assay [11] was “inactive” each time. Further, the Potency result (in assay [6]; in assay [13]; in [7]; with Aromatase (Homo sapiens)) was “inactive” each time.
